# The supplement of paper PMC12350171
# Counter-ions that a name gives are not always drawn. Values without a mark were called inactive.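 Rule for the calls: active = normalised median growth AUC below 0.1 of DMSO control; inactive = AUC 0.1 or higher.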
# Tested on: P. vulgatus WT
# Test: growth AUC normalised to DMSO control (median) (fraction of control); higher = less growth inhibition, active = hit call of the paper
# Conditions: 20 µM
# How it was run: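 In 96-well plates of mGAM seeded at OD578 0.01, strains that had been passaged twice overnight without oxygen were exposed to approved-drug library compounds at 20 μM with 1% DMSO. Hourly OD578 readings were taken for 24 h in an anaerobic incubator. The trapezoidal-rule area under the curve, with curves truncated at entry into stationary phase, was expressed relative to same-plate vehicle wells as the median of three biological replicates.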
# 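Note: active when median AUC fell below 0.1.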
row,SMILES,growth AUC normalised to DMSO control
1,CN(C)[C@@H]1C(=O)C(C(N)=O)=C(O)[C@@]2(O)C(=O)C3=C(O)c4c(O)cccc4[C@@](C)(O)[C@H]3C[C@@H]12 [Tetracycline hydrochloride],0.013 (active)
2,CC(Cc1ccc(O)cc1)NCC(O)c1cc(O)cc(O)c1 (stereo unspecified) [Fenoterol hydrobromide],1.03
3,Clc1ccc(C(OCCN2CCCCC2)c2ccccc2)cc1 (stereo unspecified) [Cloperastine hydrochloride],1
4,CC(O)(CS(=O)(=O)c1ccc(F)cc1)C(=O)Nc1ccc(C#N)c(C(F)(F)F)c1 (stereo unspecified) [Bicalutamide],0.988
5,CCN(C(C)=O)c1cccc(-c2ccnc3c(C#N)cnn23)c1 [Zaleplon],1
6,NCCCNCCSP(=O)(O)O [Amifostine],1.07
7,C[C@]12COC(=O)C[C@@H]1CC[C@@H]1[C@@H]2CC[C@@]2(C)[C@H]1CC[C@]2(C)O [Oxandrolone],1.05
8,Oc1cc(Cl)ccc1Oc1ccc(Cl)cc1Cl [Triclosan],0.357
9,C=CCN1CC[C@]23c4c5ccc(O)c4O[C@H]2C(=O)CC[C@@]3(O)[C@H]1C5 [Naloxone hydrochloride],0.997
10,CC(=O)OCC(=O)[C@H]1CC[C@H]2[C@@H]3CC[C@H]4C[C@H](O)CC[C@]4(C)[C@H]3C(=O)C[C@]12C [Alfadolone acetate],1.05
11,S=C(NC1CCCCC1)N1CCC(c2cnc[nH]2)CC1 [Thioperamide maleate],1.01
